# Screening results from PubChem BioAssay.
# p53null 32C tox: kills p53 null cells at the permissive temperature; Potency, µM (top dose mostly 46.1 µM), inactives show at the highest dose activity change, negative = cytotoxicity, actives largely listed as cytotoxic; 0.62% of 55,000 active; H1299-neo p53 null cells, ATP luminescence, 24 h, 32C;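 also: 0% = DMSO only and -100% = full killing by 100 µM tamoxifen; nearly all actives have a fitted effect of over 55% in size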
#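 AC50 values derive from Hill modelling of qHTS concentration-response data (up to 46 uM) in H1299-neo cells. Cells were treated 24 h at 32C following overnight attachment at 37C; viability was read as cellular ATP.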
# FH mod: Identification of activators of human fumarate hydratase by quantitative high-throughput screening; Fumarate hydratase, mitochondrial (Homo sapiens), P07954; FH coupled MDH/diaphorase resazurin fluorescence, 15 min; Potency, µM (doses to about 79.9 µM), inactives show at the top dose activity change, negative = inhibition, actives largely listed as inhibitors; 0.22% of 54,000 active; AID 1347055, 2019; also: % is scaled to controls: 0 for no effect and ±100 for the full control effect; the screen sought activators but most active calls are inhibition curves; nearly all actives have a fitted effect of over 45% in size
# p53null 39C kill: selectivity test: cytotoxicity in p53 null cells, nonpermissive temperature | H1299 p53-null (neo) cells, 39C, ATPlite viability, 24 h | Potency, µM (highest dose often 46.1 µM), inactives show at the highest dose activity, negative = cell killing, hits mostly cytotoxic | 0.97% of 55,000 active | AID 904;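 also: 0% = DMSO only and -100% = full killing by 100 µM tamoxifen; nearly all actives have a fitted effect of over 50% in size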
#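 Following overnight plating at 37C (600 cells/well), H1299-neo or H1299-p53A138V cells are dosed up to 46 uM. Incubation lasts 24 hr at 39C before ATP detection.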
# NTMT1 inhibitor: NTMT1 methyltransferase inhibition; Q9BV86; NTMT1 MTase-Glo SAH luminescence, purified enzyme; Potency, µM (series often up to 114 µM), inactives show at the highest dose activity change, negative = inhibition, usual class: inhibitors; 2.5% of 59,000 active; AID 1645870;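 also: plate controls were DMSO vehicle for no effect and no enzyme for full effect; nearly all actives have a fitted effect of over 65% in size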
# Target sequence (Q9BV86 whole entry, looked up): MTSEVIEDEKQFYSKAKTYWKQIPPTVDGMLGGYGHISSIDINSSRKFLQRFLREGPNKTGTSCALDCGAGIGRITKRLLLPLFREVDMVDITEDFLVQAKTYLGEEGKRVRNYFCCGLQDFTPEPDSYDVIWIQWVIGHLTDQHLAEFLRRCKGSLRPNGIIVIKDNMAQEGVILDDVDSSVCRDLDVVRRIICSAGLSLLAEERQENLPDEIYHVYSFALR
# GALC G270D up: raises human GALC G270D mutant activity in cells; 0.1% of 45,000 active; 145M-Twi-hGALC-G270D cells, HMU-beta-Gal fluorescence, 48 h; P54803; Potency, µM (doses to about 57.5 µM), hits mostly activators; also: 0% is about no effect; nearly all actives have a fitted effect of over 65% in size
#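 qHTS, 1536-well; 145M-Twi-hGALC-G270D cells (WT line also made) in DMEM/F12 + 10% FBS; compound incubation on live cells; HMU-β-gal 0.1 mM final, pH 5.2, NaTC; carbonate stop; fluorescence increase = enhanced residual activity.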
# Numbers without * were called inactive; i = inactive; ? = inconclusive; . = not tested or not shown; ! = repeats disagree; [ ] = dose if it differs, or a comment. The entries come from a sample that favours hits as a whole. Calls follow the shape of the dose curve; as a rule, active = well fitted curve in the direction sought with a large enough effect; inconclusive = small, poorly fitted or top-dose-only effect, or another doubt; inactive = no such curve, though single readings can be large; an effect the other way counts as inactive or inconclusive. Potency is read from the fitted curve at half-maximal effect.
SMILES,p53null 32C tox,FH mod,p53null 39C kill,NTMT1 inhibitor,GALC G270D up
CCc1ccc(NC(=O)c2ccc(F)c(S(=O)(=O)N(C)C3CCCCC3)c2)cc1,26%,-19%,9%,-7%,i
Cc1cc(C)c(NC(=O)C2CCN(c3nc4ccccc4n4cccc34)CC2)c(C)c1,14%,-16%,?,4%,i
COc1ccc(C)cc1Nc1nc(N)c2cc(OC)c(OC)cc2n1,?,?,10µM*,?,i
O=C(Nc1cccs1)Nc1ccc(F)cc1F,1%,6%,27%,-8%,i
CC(C)Oc1ccc(C(=O)Nc2c(C(=O)Nc3cccc(F)c3)oc3ccccc23)cc1,?,-4%,?,-29%,i
Nc1ccc2nc(-c3ccc(O)cc3)sc2c1,2.5µM*,-17%,1.3µM*,32µM*,i
CCOC(=O)N1CCC(NC(=O)c2cnn(-c3cccc(Cl)c3C)c2C2CCN(C(=O)OC(C)(C)C)CC2)CC1,12%,-15%,12%,6%,i
CCOc1ccc(NC(=O)CSc2nnc(CNC(=O)C34CC5CC(CC(C5)C3)C4)n2CC)cc1,1%,-7%,-2%,89µM*,i
Cc1oc(-c2cccc(Cl)c2)nc1CS(=O)(=O)CC(=O)NCc1ccccc1Cl,7%,3%,-9%,89µM*,i
Cc1ccccc1Sc1ccc(/C=C2\SC(=S)NC2=O)cc1[N+](=O)[O-],.,28µM*,.,25µM*,.
Cc1ncc(NC(=O)c2cccc(C(F)(F)F)c2)cc1-c1cnc(OC2CCOCC2)c(N2CCOCC2)c1,.,.,.,-3%,.
CCOc1ccc(C(=O)Nc2ccc3c(c2)OCCO3)cc1Br,?,-3%,13µM*,0%,i
Cc1ccc2nc3sc(C(=O)NC4CCCCC4)cc3cc2c1,.,.,.,-4%[57.5 µM],.
CC(=O)O[C@]1(C(C)=O)CC[C@H]2[C@@H]3CCC4=CC(=O)CCC4=C3[C@@H](c3ccc(N(C)C)cc3)C[C@@]21C,.,-4%,.,1%[57.5 µM],.
COc1cc2c(cc1O)C1(Cc3ccc4c(c3C1O)OCO4)[N+](C)([O-])CC2 (configuration not stated),.,-13%[53.3 µM],.,11%[29.8 µM],.
C=CC(=O)Nc1cc2c(Nc3ccc(F)c(Cl)c3)ncnc2cc1OCCCN1CCOCC1,.,-26%,.,11µM*!,i
O=C(Nc1ccc(C(=O)N2CCCCC2)cc1)c1nsc2ccccc12,4µM*,-18%,4µM*,14µM*,i
C[C@]12CC[C@H](O)CC1=CC[C@@H]1[C@@H]2CC[C@]2(C)C(c3cccnc3)=CC[C@@H]12,.,.,.,14%[57.5 µM],.
Nc1n[n+]([O-])c2ccccc2[n+]1[O-],.,.,.,15%,.
CC1=CC2/C=C(\C)CCC(O)C/C=C/C(=O)OC23C(=O)NC(CC(C)C)C3C1C (configuration not stated),.,-1%[53.3 µM],.,5%[29.8 µM],.
CCOc1ccccc1N1CC(c2nc3ccccc3n2CCCCOc2cc(C)ccc2C)CC1=O (configuration not stated),?,-15%,13µM*,89µM*,i
O=C(CCC#CCSc1nnc(-c2cccc3ccccc23)o1)c1ccccc1,.,.,.,4%[57.5 µM],.
N[C@@H](Cc1ccc(O[S+](=O)([O-])c2cccc3cnccc23)cc1)C(=O)N1CCN(c2ccccc2)CC1,.,.,.,0%[57.5 µM],.
Oc1ccc(NCc2ccccc2OCc2ccccc2Cl)cc1,4%,?,-18%,45µM*,i
Cc1ccc(C)c(-c2[nH]c3c(c2-c2c(-n4cccc4)n(C)c(=O)[nH]c2=O)c(=O)[nH]c(=O)n3C)c1,7%,-13%,-13%,89µM*,i
SMILES,p53null 32C tox,FH mod,p53null 39C kill,NTMT1 inhibitor,GALC G270D up
Cc1cn([C@H]2C[C@H](N[S+](=O)([O-])Cc3cc(Cl)cc(Cl)c3)[C@@H](CO)O2)c(=O)[nH]c1=O,.,.,.,79µM*,.
CN(CCCN1c2ccccc2CCc2ccccc21)CC(=O)c1ccc(Cl)cc1,.,-11%[53.3 µM],.,32µM*,i
Cc1cccc(CNc2ccnc(-c3cccc(C(F)(F)F)c3)n2)c1,.,.,.,10%,.
CCOc1ccc(-c2nc(CSCC(=O)NCc3ccc(C)cc3)c(C)o2)cc1,-24%,-23%,18%,79µM*,i
O=C(O)c1ccc2c(c1)C(=O)N([C@H](Cc1ccc(O)c(O)c1)C(=O)O)C2=O,.,.,.,4%[57.5 µM],.
C=C1C(OC(C)=O)[C@@]23CCC4[C@](C)(C(=O)O)CCC[C@@]4(C)[C@]2(O)CC[C@H]1C3 (some centres not stated),.,0%[53.3 µM],.,-1%[29.8 µM],.
Nc1ncnc2c1C(=O)N(c1ccc(C3CCC(CC(=O)O)CC3)cc1)CCO2 (configuration not stated),.,-5%,.,2%,.
O=C(NOCC1CC1)c1cc(Br)c(F)c(F)c1Nc1ccc(I)cc1Cl,.,-24%[53.3 µM],.,.,.
CCc1ccc(-c2nc(CS(=O)CC(=O)NCc3ccc(F)cc3)c(C)o2)cc1 (configuration not stated),12%,-1%,12%,89µM*,i
COc1ccc(S(=O)(=O)Nc2cccc(-c3ccc(N4CCC(C)CC4)nn3)c2)cc1OC,3.2µM*,.,7.9µM*,.,.
Cc1c(Cl)cccc1-c1ccc(/C=C(\C#N)c2nc3ccccc3[nH]2)o1,?,-6%,10µM*,-27%,i
CC1=C(C)C(=O)OC(C(C)C2C(O)CC3C4C5OC5C5(O)CC(OC6OC(CO)C(O)C(O)C6O)CC(O)C5(C)C4CCC32C)C1 (configuration not stated),.,-5%[20.6 µM],.,0%[12.6 µM],.
CSc1ccc(/C=C/c2nc3ccccc3n2S(=O)(=O)c2ccc(F)c(C)c2)cc1,7.9µM*,-20%,10µM*,16µM*,i
Cc1ccc(NC(=O)c2nc(S(=O)(=O)Cc3ccc(F)cc3)ncc2Cl)cc1C,20µM*,-3%,?,8%,i
CO[C@H]1/C=C/C=C/C=C/C[C@H](OC(=O)[C@@H](C)NC(=O)C2CCCCC2)[C@H](C)[C@@H](O)/C(C)=C/CCc2cc(O)cc(c2)NC(=O)C1,.,-1%[20.6 µM],.,-3%[12.6 µM],.
Cc1cccc2sc(NC(=O)[C@@H]3CCCN3C(=O)c3cccs3)nc12,.,.,13%[1.84 µM],.,.
COc1cc(OC)c(NS(=O)(=O)c2c(C)nc3sc(C)cn3c2=O)cc1Cl,-6%,-5%,20µM*,-2%,i
CC(C)Oc1ccc(CNC(=O)Cn2nc(N3CCN(c4ccccc4)CC3)ccc2=O)cc1,-6%,-4%,-6%,89µM*,i
O=C(CN1C(=O)N/C(=C\c2cccn2-c2cccc(C(=O)O)c2)C1=O)Nc1cccc(Cl)c1,.,.,.,79µM*,.
Cc1ccccc1-c1nc(CS(=O)(=O)CC(=O)NCc2cccc(Cl)c2)c(C)o1,-2%,-1%,-17%,89µM*,i
